From PubChem BioAssay (NCI) come the findings set out here.

What all share (assay): NCI-60 one-dose screen, 48 h (100 = growth as untreated, 0 = no growth, -100 = all killed)
Common to all, as to details: 10 µM unless noted

The test system of assay [1] is T-47D breast.
The test system of assay [2] is BT-549 breast.
In assay [3] the test system is MDA-MB-435 melanoma.
Assay [4] has as its system SW-620 colon.
Assay [5] relates to MCF7 breast.
For assay [6], the system named is HCT-116 colon.
Assay [7] relates to HCC-2998 colon.
Assay [8] concerns KM12 colon.

Molecules are shown by their SMILES. About 83,000 compounds went through this panel and 20% of them were active in at least one assay; those are over-represented in the sample as a whole.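 In brief: 96-well plates, 48 h treatment, single concentration, percent growth endpoint.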 A number with no mark means an inactive call. The source made the active and inactive calls. Rule for the calls: active = growth percent below 10; inactive = the rest.

As to `Cc1ccc(Cn2c(-c3cccs3)nc3ccccc32)cc1`, the growth in assay [1] was 72.5%; in assay [2], 128%; in assay [3] it was 111%; in assay [4] it was 81.2%; in assay [5], 87.7%; in assay [6], 76.5%. Besides, the growth in assay [7] is 94.9%; in assay [8], 96%.
`COc1cccc2nc(Nc3ccc(NC(=O)c4ccc5ncccc5c4)cc3)ccc12`: the growth in assay [1] was 68%; in assay [2] it was 69.7%; in assay [3], 88.7%; in assay [4], 97.7%; in assay [5], 70.3%; in assay [6] it was 84.5%. Further, the growth in assay [7] was 96.4%; in assay [8] it was 65.6%.
In the case of `c1ccc2c(c1)Oc1ccccc1C2C1c2ccccc2Oc2ccccc21`, the growth in assay [1] was 81.4%; in assay [2], 106%; in assay [3] it was 99.4%; in assay [4], 97.7%; in assay [5], 95.4%; in assay [6], 84.2%. The growth is 99.9% in assay [7] and 95.2% in assay [8].
In the case of `Clc1ccc([I+]c2ccc(Cl)cc2Cl)c(Cl)c1`, the growth is -44.9% (active) in assay [1]; 7.13% (active) in assay [2]; 82.2% in assay [3]; -43.4% (active) in assay [4]; -30.9% (active) in assay [5]; -37.7% (active) in assay [6]. In addition, the results for the growth in assay [7] and in assay [8] were 58.3% and 39.3%, respectively.
As to `CC(C)(C)c1cc(-c2nc3ccc(N4CCN(CCO)CC4)cc3[nH]2)cc(C(C)(C)C)c1O`, the growth in assay [1] was 60.6%; in assay [2], 92%; in assay [3], 6.38% (active); in assay [4], 9.88% (active); in assay [5] it was 35.6%; in assay [6] it was 25.3%. The growth in assay [7] is 12.9%; in assay [8] it was 18.2%.
As to `Cc1oc2ncnc(Nc3ccccc3)c2c1C(=O)NCCO`, the growth in assay [1] was 99.4%; in assay [2], 90.1%; in assay [3], 102%; in assay [4], 95.1%; in assay [5], 98.6%; in assay [6], 99.3%. Moreover, the growth was 103% in assay [7] and 95.2% in assay [8].
As for `Cc1ccc2c(c1)C(C)Cc1c(ncnc1-n1cnc3ccccc31)N2C` (stereo not drawn), the growth was 50.3% in assay [1]; -1.38% (active) in assay [2]; -47.9% (active) in assay [3]; 21.6% in assay [4]; 13.5% in assay [5]; 5.53% (active) in assay [6]. Also, the growth in assay [7] was 17.4%; in assay [8] it was 13.8%.
Take `CCc1cccc(C)c1NC(=O)c1sc2nc3c(cc2c1N)C(=O)CCC3`: the growth is 24.4% in assay [1]; 46.8% in assay [2]; -27.5% (active) in assay [3]; 28.7% in assay [4]; 20.3% in assay [5]; 31.6% in assay [6]. Besides, the growth in assay [7] was 10.2%; in assay [8], 19%.
On to `O=C1NC(Cc2c[nH]c3ccccc23)C(=O)N1Cc1ccc(Cl)cc1` (stereo not drawn), for which the growth in assay [1] was 94.3%; in assay [2], 96.3%; in assay [3], 92.2%; in assay [4], 98.4%; in assay [5] it was 98%; in assay [6], 93.4%. Also, the growth was 131% in assay [7] and 99.3% in assay [8].
For the compound `COc1ccc(C(=O)c2cc(OC)c(OC)c(OC)c2)cc1/C=C/C(=O)c1ccc2c(c1)OCO2`, the growth in assay [1] is 33.1%; in assay [2], -10.4% (active); in assay [3] it was 21.6%; in assay [4], -35.4% (active); in assay [5], 19.8%; in assay [6] it was -78.6% (active). The values for the growth in assay [7] and in assay [8] were 27.3% and -12% (active), respectively.
Turning to `O=C(CCCn1c(=O)c2sc3ccccc3c2n2nnc(-c3ccccc3)c12)NCCc1cnc[nH]1`, the growth was 4.62% (active) in assay [1]; 32.3% in assay [2]; -49.9% (active) in assay [3]; -11.1% (active) in assay [4]; -47.4% (active) in assay [5]; -86.6% (active) in assay [6]. The growth was -42.6% (active) in assay [7] and -7.92% (active) in assay [8].
Consider `CC(C)C[C@H](NC(=O)[C@@H](Cc1ccccc1)n1ccc(Nc2ccccc2)cc1=O)B(O)O`, for which the growth in assay [1] was -15.4% (active); in assay [2] it was -10.5% (active); in assay [3], -51.3% (active); in assay [4], -10.4% (active); in assay [5], 21.1%; in assay [6] it was -37.9% (active). The growth is -83.8% (active) in assay [7] and -55.1% (active) in assay [8].
`C[N+](C)(C)c1ccc(CC2c3ccccc3-c3ccccc32)cc1`: the growth in assay [1] is 51.1%; in assay [2], 59.2%; in assay [3] it was 90.4%; in assay [4], 86.2%; in assay [5] it was 84.1%; in assay [6], 73.3%. Moreover, the results for the growth in assay [7] and in assay [8] were 88.8% and 77%, respectively.
Consider `CS(=O)(=O)N(c1cc(-c2ccc3ncnc(Nc4cccc(Cl)c4)c3c2)cnc1Cl)S(C)(=O)=O`, for which the growth was -2.25% (active) in assay [1]; -8.61% (active) in assay [2]; 15.9% in assay [3]; 20.4% in assay [4]; 4.87% (active) in assay [5]; 12.1% in assay [6]. The growth is 23.9% in assay [7] and 21.3% in assay [8].
Turning to `O=C(CNc1ccc(Cl)cc1)Nc1ccc(-c2nc3ccccc3s2)cc1`, the growth in assay [1] was 4.58% (active); in assay [2], 16.7%; in assay [3], 62.8%; in assay [4], 22.6%; in assay [5] it was 11.5%; in assay [6] it was 23.3%. In addition, the results for the growth in assay [7] and in assay [8] were -16.2% (active) and 80.7%, respectively.
As for `O=S(=O)(NCCCNc1cc(-c2cn(-c3ccccc3)nc2-c2cccc(O)c2)ccn1)c1ccc(Cl)cc1`, the growth in assay [1] was 8.59% (active); in assay [2], 11.7%; in assay [3] it was 16.4%; in assay [4], 15.6%; in assay [5], 11%; in assay [6], 15%. Moreover, the values for the growth in assay [7] and in assay [8] were -44.9% (active) and 12.5%, respectively.
As for `CC(=O)n1cc([C@H]2CC[C@H](c3cn(C(C)=O)c4ccccc34)c3c2[nH]c2ccccc32)c2ccccc21`, the growth in assay [1] is 50.8%; in assay [2], 95.2%; in assay [3], 93.1%; in assay [4], 90.3%; in assay [5], 63.7%; in assay [6], 63.9%. Besides, the growth in assay [7] was 87.3%; in assay [8], 64.4%.
As to `O=C(CCl)NCCNc1nccc(Nc2ccc(S(=O)(=O)Nc3ccccn3)cc2)n1`, the growth in assay [1] was 9.1% (active); in assay [2], -5.35% (active); in assay [3], 7.62% (active); in assay [4] it was 8.07% (active); in assay [5], 11%; in assay [6], -44.6% (active). The growth in assay [7] was 99.7%; in assay [8], 34%.
In the case of `CCCCNC(=O)NS(=O)(=O)c1ccc(N2N=C(c3ccc(C)cc3C)CC2c2ccc(OC)cc2)cc1` (stereo not drawn), the growth in assay [1] was 75%; in assay [2] it was 49.9%; in assay [3], 9.96% (active); in assay [4], 75.9%; in assay [5] it was 48.7%; in assay [6], 51.6%. The growth in assay [7] is 58.6%; in assay [8], 48%.
On to `CC[C@H](C)[C@H]1NC(=O)[C@@H](N[C@](C)(O)[C@@H](N)CC(C)C)[C@@H](C)OC(=O)[C@H](Cc2ccc(OC)cc2)N(C)C(=O)[C@@H]2CCCN2C(=O)[C@H](CC(C)C)NC(=O)[C@@H](C)C(=O)[C@H](C(C)C)OC(=O)C[C@@H]1O`, for which the growth in assay [1] was -15.4% (active); in assay [2] it was -45.9% (active); in assay [3] it was -35.4% (active); in assay [4] it was 0.636% (active); in assay [5], 2.76% (active); in assay [6] it was -15.1% (active). The growth is -26.8% (active) in assay [7] and -14.8% (active) in assay [8].
In the case of `CCOC(=O)C1=C(C)NC(=O)NC1c1ccc(OCC(=O)N/N=C/c2ccc(Cl)cc2)cc1` (stereo not drawn), the growth in assay [1] was 87.1%; in assay [2], 87.5%; in assay [3], 90.6%; in assay [4] it was 94.2%; in assay [5], 90.1%; in assay [6] it was 94.2%. The growth in assay [7] was 97.5%; in assay [8], 96.3%.
Turning to `O=c1oc2cc(OS(=O)(=O)c3ccccc3)c(Cl)cc2c2c1CCCCCC2`, the growth is 73.9% in assay [1]; 79.1% in assay [2]; 90% in assay [3]; 98.1% in assay [4]; 90.6% in assay [5]; 74.8% in assay [6]. In addition, the values for the growth in assay [7] and in assay [8] were 106% and 92.1%, respectively.
Take `COc1ccc(/C=C/C(=O)OCC(=O)NNC(=O)c2ccccc2)cc1OC`: the growth in assay [1] was 101%; in assay [2], 98.6%; in assay [3], 104%; in assay [4], 98.4%; in assay [5], 85.6%; in assay [6], 103%. The growth in assay [7] is 127%; in assay [8], 115%.
For `NC(=O)c1ccc2c(c1)OCO2`, the growth in assay [1] is 111%; in assay [2], 110%; in assay [3] it was 100%; in assay [4], 98%; in assay [5], 95.6%; in assay [6], 101%. Also, the growth in assay [7] is 100%; in assay [8], 103%.
Turning to `COc1cc(C(=O)N2CCN(C(=O)c3ccco3)CC2)c(N)cc1OCc1ccccc1`, the growth in assay [1] is 97.1%; in assay [2], 105%; in assay [3] it was 113%; in assay [4], 105%; in assay [5] it was 93.1%; in assay [6], 93.3%. The growth in assay [7] was 125%; in assay [8], 103%.
Consider `C=CCn1c(C)nc2ccc(Nc3nc(Nc4ccc(F)cc4)nc4ccccc34)cc21`, for which the growth was 35% in assay [1]; 59.2% in assay [2]; 57.1% in assay [3]; 46.1% in assay [4]; 26.1% in assay [5]; 26.9% in assay [6]. For the same compound, the growth is 80.6% in assay [7] and 36.6% in assay [8].
